An excerpt weighted towards active compounds, which were near 1.7% of everything screened.
RGS4 inhibitor – inhibitors of human regulator of G protein signaling 4. Transcreener GDP fluorescence polarization, RGS4-accelerated GTP hydrolysis. 390,000 compounds, 0.039% hits. P49798. Potency, µM (highest dose often 114 µM), for inactives: top-dose activity change, negative = inhibition, actives largely listed as inhibitors; further: on the % scale 0 is the no-effect control and ±100 the full control effect; nearly all actives have a fitted effect of over 75% in size
Target sequence (P49798 whole entry, looked up): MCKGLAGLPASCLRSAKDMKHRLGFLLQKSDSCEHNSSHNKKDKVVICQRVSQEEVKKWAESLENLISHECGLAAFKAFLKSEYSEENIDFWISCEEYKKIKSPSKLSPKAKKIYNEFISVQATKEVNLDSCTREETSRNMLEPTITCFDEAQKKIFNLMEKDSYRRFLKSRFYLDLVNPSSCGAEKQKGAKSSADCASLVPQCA
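MLSMR compounds (23 nl, pin-transferred) preincubated 10 min at room temperature with a 500nM (2x) first reagent, then RGS4 at 900nM (2x) plus Transcreener GDP mix added; fluorescence polarization (620/688 nm) read before and after 90 min at 30 °C.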
GLP1R ag – GLP-1 receptor (human) agonism; P43220; HEK293 GLP-1R CRE-luciferase, luminescence, 4-6 h; cells express a hypersensitive GLP-1R form; Potency, µM (top dose mostly 45.6 µM), for inactives: top-dose activation, hits mostly activators; 380,000 compounds, 0.007% hits; AID 624172; further: % of control where 0% means no effect
HEK293 tox – cytotoxicity in counter-screen for GLP-1R inverse agonists | AID 624418 | HEK293 cAMP-luciferase reporter cells, luminescence, 24 h | 410,000 compounds, 0.13% hits | Potency, µM (top dose mostly 38.3 µM), without a hit: top-dose activity change, negative = inhibition, usual class: inhibitors;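 further: loss of luciferase light is scored as toxicity; on the % scale 0 is the no-effect control and ±100 the full control effect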
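Cells in DMEM/10% Nu serum/1% pen-strep, 1536-well format. Pre-incubated 12 h, dosed with 23 nL compound, incubated a further 24 h. Luciferase detection, 12 min at room temp, luminescence.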
GLP-1R inv ag – inverse agonists of human GLP-1 receptor. AID 624417. Potency, µM (series often up to 38.3 µM), for the others: top-dose activity change, negative = inhibition, hits mostly inhibitors. 410,000 compounds, 1.6% hits. HEK293 GLP-1R CRE-luciferase, luminescence, 24 h; GLP-1R form is constitutively active. P43220; further: on the % scale 0 is the no-effect control and ±100 the full control effect; nearly all actives have a fitted effect of over 55% in size
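Readout was luciferase luminescence, measured 12 min after detection reagent at room temperature. Beforehand, GLP-1R reporter HEK293 cells had sat 12 h, then received compounds for 24 hr at 37 deg C.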
PTHR1 agonist – activates the human parathyroid hormone receptor PTHR1; Q03431; Potency, µM (titrated, usually from 115 µM), inactives show at the top dose activation, usual class: activators; AID 743266; 410,000 compounds, 0.075% hits; HEK293 GP2 PTHR1 cells, GloSensor cAMP luminescence, 1 h; further: nearly all actives have a fitted effect of over 55% in size
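HEK-293-derived GP2 cells expressing PTHR1 and a GloSensor cAMP reporter, 3,000/well, plated overnight, given luciferin plus IBMX (each 0.5 mM as added) for 1 h at 37 °C, then compound for 1 h at 37 °C. Luminescence was read after 15 min at room temperature.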
* = called active by the depositor; [ ] = another dose, or the depositor's remark. The call rests on the fitted dose curve; in most records, active means well fitted curve in the direction sought with a large enough effect; inconclusive means small, poorly fitted or top-dose-only effect, or another doubt; inactive means no such curve, though single readings can be large; an effect the other way counts as inactive or inconclusive. Potency means the concentration at half of the fitted maximal effect.

For Cc1ccc(OCC(=O)N2N=C(C(F)(F)F)CC2(O)C(C)(C)C)cc1C (stereo not given) the results were RGS4 inhibitor -19%, GLP1R ag -2%, HEK293 tox -28%, GLP-1R inv ag -57% and PTHR1 agonist -15%[57.5 µM].
For Cc1ccc(S(=O)(=O)N(C)C)cc1NC(=O)COC(=O)c1cccs1 the results were GLP1R ag 4%, HEK293 tox -5%, GLP-1R inv ag 6% and PTHR1 agonist inactive.
Screening O=C(Nc1ccc2c(c1)OCCO2)C(C1CC1)N1CCN(c2ccc(F)cc2)CC1 (stereo not given) returned GLP1R ag 5%, HEK293 tox 5%, GLP-1R inv ag 11% and PTHR1 agonist -19%.
COc1ccccc1CN(C)C(=O)C(c1ccccc1)c1ccccc1 was read as RGS4 inhibitor -8%, GLP1R ag 3%, HEK293 tox inconclusive, GLP-1R inv ag 13µM* and PTHR1 agonist -38%.
For Cc1onc(-c2c(Cl)cccc2Cl)c1C(=O)Nc1ccc(Cl)cn1 the results were RGS4 inhibitor 26%, GLP1R ag 10%, HEK293 tox 13%, GLP-1R inv ag 1.8µM* and PTHR1 agonist inactive.
For CCN(CC)S(=O)(=O)c1ccc2oc(SCc3ccc(F)cc3)nc2c1 the results were RGS4 inhibitor -16%, GLP1R ag 7%, HEK293 tox -1%, GLP-1R inv ag 11µM* and PTHR1 agonist -22%[57.5 µM].
CCOC(=O)N1CCN(C(=O)c2oc3ccc(S(=O)(=O)N4CCCCC4)cc3c2C)CC1 was read as RGS4 inhibitor 13%, GLP1R ag 6%, HEK293 tox -20%, GLP-1R inv ag 7% and PTHR1 agonist -5%[57.5 µM].
OCC1OC(n2ccc3c2ncn2ncnc32)C(O)C1O (stereo not given) was read as GLP1R ag -7%, HEK293 tox -24%, GLP-1R inv ag 7.9µM* and PTHR1 agonist -12%.
`COc1ccc(-c2csc(N(CCCN(C)C)C(=O)c3ccccc3C)n2)cc1` gave RGS4 inhibitor -8%, GLP1R ag -3%, HEK293 tox inconclusive, GLP-1R inv ag 2.8µM* and PTHR1 agonist inactive.
O=C(Nc1ccc(C(F)(F)F)cc1)C1CCCN(c2cnccn2)C1 (stereo not given) was read as RGS4 inhibitor 9%, HEK293 tox -4%, GLP-1R inv ag -24% and PTHR1 agonist inactive.
For O=c1onc(-c2ccccc2)n1-c1cc(Cl)cc(Cl)c1 the results were RGS4 inhibitor 11%, GLP1R ag 21%, HEK293 tox -2%, GLP-1R inv ag inconclusive and PTHR1 agonist -33%.
`CCOC(=O)c1c(C)[nH]c(N=Nc2ccccc2)c1C` gave RGS4 inhibitor -7%, GLP1R ag 11%, HEK293 tox inconclusive, GLP-1R inv ag 10µM* and PTHR1 agonist inactive.
For COc1ccc(Cl)cc1NC(=O)CN(c1cccc(C)c1C)S(=O)(=O)c1ccccc1 the results were RGS4 inhibitor 19%, GLP1R ag -2%, HEK293 tox 6%, GLP-1R inv ag inconclusive and PTHR1 agonist -19%.
For CC1(C)CC(=O)c2cc(C(=O)NNc3ccccc3)c(=O)n(-c3ccccc3)c2C1 the results were RGS4 inhibitor 7%, GLP1R ag 2%, HEK293 tox -8%, GLP-1R inv ag 1µM* and PTHR1 agonist inactive.
For Cc1cccc(C)c1NC(=O)C(c1ccc(C#N)cc1)n1c(=O)c(-c2ccccc2)nc2ccccc21 (stereo not given) the results were HEK293 tox 3%, GLP-1R inv ag inconclusive and PTHR1 agonist 12%.
For COc1ccc(CN(C)CC(=O)NCC(=O)Nc2c(C)cccc2C)cc1 the results were RGS4 inhibitor 6%, GLP1R ag -24%, HEK293 tox -23%, GLP-1R inv ag 2% and PTHR1 agonist -24%.
CSc1ncccc1C(=O)OCC(=O)c1cc(C)n(C)c1C was read as RGS4 inhibitor 24%, GLP1R ag -17%, HEK293 tox -16%, GLP-1R inv ag 18% and PTHR1 agonist -42%.
